Assay results: PubChem BioAssay (NCATS)
Where “and” joins values, the source holds several entries; their conditions need not be identical. Equal values may be shown once. Results filed as inconclusive are left out. Calls of active or inactive are those of the source. Unless noted, calls come from the whole dose curve; as a rule, active = well fitted curve in the direction sought with a large enough effect; inconclusive = small, poorly fitted or top-dose-only effect, or another doubt; inactive = no such curve, though single readings can be large; an effect the other way counts as inactive or inconclusive.

Assays:
[1] = qHTS for compounds that reverse cellular toxicity of Amyloid beta (A-beta) peptide in yeast: LOPAC Validation Assay (AID 720559);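 note: plate controls were DMSO for no effect and equimolar ferric chloride plus clioquinol rescue for full effect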
Summary of the method: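 Medium dispensed, compounds pinned, A-beta yeast suspension added; plates held at 30 C for 48 hr; absorbance measured at 600 nm to gauge growth; values scaled between DMSO and FeCl3/clioquinol (equimolar) controls.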

[2] = qHTS for Activators of Parkin Expression: LOPAC Validation Assay (NLuc Reporter) (AID 720572;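 note: 0% = DMSO and 100% = positive control compound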)
Summary of the method: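 Parkin promoter-driven FLuc/NLuc neuronal reporter cells; 24 h plating, 7-pt dose response, 24 h at 37 C/5% CO2; FLuc then NanoLuc reagent, 10 min each, luminescence; DMSO/positive control normalized.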

[3] = molecular target: T1, Hexokinase-4 (Homo sapiens) + Glucokinase regulatory protein (Homo sapiens) (UniProt P35557+Q14397); experiment: qHTS assay for inhibitors of recombinant human GCK-GKRP interaction: Diaphorase-coupled assay (AID 743205)
Summary of the method: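 25 mM Hepes pH 7.6, 5 mM glucose, 0.4 mM ATP, 4 U/ml G6PDH; 10 nM each GST-GCK/FLAG-GKRP. Kinetic fluorescence read, 1/min × 30 min. Normalized: DMSO ± enzyme = max/min.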

[4] = molecular target: T1, Hexokinase-4 (Homo sapiens) + Glucokinase regulatory protein (Homo sapiens); experiment: qHTS assay for inhibitors of recombinant human GCK-GKRP interaction: ADP-Glo assay (AID 743206);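 note: plate controls were DMSO plus enzyme for no effect and no enzyme for full effect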
Summary of the method: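 GST-GCK and FLAG-GKRP (15 nM each in the dispensed mix, with 2 uM S6P) react with 0.4 mM ATP and 5 mM glucose (final) in Hepes pH 7.6 for 60 min at room temperature. ADP is measured by ADP-Glo luminescence.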

[5] = molecular target: T1, Hexokinase-4 (Homo sapiens) + Glucokinase regulatory protein (Homo sapiens); experiment: qHTS assay for inhibitors of recombinant human GCK-GKRP interaction: HTRF assay (AID 743207);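 note: 0% = DMSO with GCK present and -100% = DMSO wells lacking GCK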
Summary of the method: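 5 nM GST-GCK + 5 nM FLAG-GKRP + 2 uM S6P, pH 7.1 buffer (25 mM Hepes, 2 mM MgCl2, 25 mM KCl, 1 mM DTT, Tween/BSA); pin-transferred cpd; anti-FLAG XL665/anti-GST K; 60 min RT; HTRF.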

[6] = qHTS Assay for Identifying Gametocytocidal Compounds (AID 743244);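 note: % is set by controls: 0 for no effect and ±100 for the full control effect; actives lower the fluorescent signal which means gametocytes are killed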; conditions: P. falciparum 3D7 stage III-V gametocytes, alamarBlue, 72 h; max response: stronger effect = lower value
Summary of the method: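 In this qHTS viability screen, late-stage 3D7 gametocytes are incubated with compound for 72 h, then with alamarBlue for 24 h; reduced resorufin fluorescence marks killing.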

[7] = qHTS profiling of the MIPE4 collection as inhibitors of Plasmodium falciparum (3D7) proliferation (AID 743344; call rule not given here;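 note: scaled between DMSO vehicle wells and 0.29 µM artemisinin as full inhibition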); conditions: P. falciparum 3D7 in erythrocytes, SYBR Green DNA fluorescence, 72 h; at 28.5 µM (top of the series) unless noted
Summary of the method: (§1)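 Erythrocytes infected with P. falciparum (0.3% parasitemia, 2.5% hematocrit) incubated with compounds 72 h at 37 C, 5% CO2. Lysis with saponin/Triton buffer containing SYBR Green I, overnight at room temperature in the dark; DNA fluorescence (485/535 nm) normalised to 0.29 uM artemisinin and DMSO.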

[8] = qHTS profiling of the MIPE4 collection as inhibitors of Plasmodium falciparum (DD2) proliferation (AID 743345; call rule not given here); conditions: P. falciparum Dd2 in erythrocytes, SYBR Green DNA, 72 h; at 28.5 µM (top of the series) unless noted
Summary of the method: as §1

[9] = qHTS profiling of the MIPE4 collection as inhibitors of Plasmodium falciparum (DD2) proliferation (Rep 2) (AID 743346; call rule not given here); conditions: P. falciparum Dd2 in erythrocytes, SYBR Green DNA, 72 h; at 28.5 µM (top of the series) unless noted
Summary of the method: as §1

[10] = qHTS profiling of the MIPE4 collection as inhibitors of Plasmodium falciparum (HB3) proliferation (AID 743347; call rule not given here;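 note: plate controls were DMSO vehicle wells for no effect and artemisinin wells for full effect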); conditions: P. falciparum HB3 in erythrocytes, SYBR Green DNA, 72 h; at 28.5 µM (top of the series) unless noted
Summary of the method: as §1

[11] = High-throughput drug toxicity screening in the BPDCN cell line Gen2.2 (AID 1224824; call rule not given here;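 note: cells exposed to compounds for 48 h before reading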); conditions: Gen2.2 BPDCN cells; at 45.8 µM (top of the series) unless noted
Summary of the method: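 Seed 500 exponentially growing Gen2.2 cells/well; add compounds by pin tool; incubate 48 h, 37 °C, 5% CO2; add CellTiter-Glo, 15 min RT; read luminescence. % activity vs DMSO (100%) and bortezomib (0%).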

[12] = qHTS assay for small molecule agonists of the antioxidant response element (ARE) signaling pathway measured by Nrf2-dependant transcriptional activity (AID 720636; active = well fitted curve in the direction sought with a large enough effect in the repeat runs; an effect the other way counts as inactive or inconclusive; note: % of control where 0% means no effect)
Summary of the method: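 Quantitative HTS format in HepG2 cells stably expressing an ARE-luciferase reporter; 16 hr compound treatment at 37 C, luciferase signal detected with ONE-Glo.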

[13] = qHTS assay for small molecule agonists of the antioxidant response element (ARE) signaling pathway measured by Nrf2-dependant transcriptional activity - cell viability counter screen (AID 720653; active = well fitted curve in the direction sought with a large enough effect in the repeat runs; an effect the other way counts as inactive or inconclusive; note: % is set by controls: 0 for no effect and ±100 for the full control effect); conditions: ARE-bla HepG2 viability, CellTiter-Glo ATP luminescence, 16 h; max response: stronger effect = lower value
Summary of the method: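 Cytotoxicity counter screen: intracellular ATP quantified by CellTiter-Glo luminescence in the same ARE-bla HepG2 plates, after 16 h compound exposure and a 2 h beta-lactamase substrate step.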

[14] = qHTS assay for cell viability of HEK293 cells (AID 743288); conditions: ATP luminescence (CellTiter-Glo), 18 h; max response: stronger effect = lower value; note: % is set by controls: 0 for no effect and ±100 for the full control effect; nearly all actives have a fitted effect of over 50% in size
Summary of the method: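 HEK293 parental, 2,000 cells/well; ≥5 h pre-incubation 37 C; pintool compound addition; 18 h, 37 C; CellTiter-Glo 30 min RT; luminescence read.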

[15] = qHTS for small molecule inhibitors of Yes1 kinase: Counter Assay (AID 686950);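 note: no kinase present so only ADP-Glo detection of a fixed ADP amount is tested; luminescence from ADP-Glo reporting ADP in a fixed ATP and ADP mixture; 0% = DMSO wells with ATP plus ADP and -100% = ATP-only wells without ADP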
Summary of the method: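 Luminescence read-out from ADP-Glo quantifies a fixed ADP amount (0.02 mM ADP with 0.08 mM ATP) after 60 min at room temperature; signal is normalized between DMSO wells with ATP/ADP and with 0.1 mM ATP alone.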

[16] = qHTS profiling for inhibitors of Plasmodium falciparum (DD2) proliferation (AID 743323; call rule not given here); conditions: lower = more inhibition; at 28.7 µM (top of the series) unless noted
Summary of the method: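 Parasite DNA quantified by SYBR Green fluorescence (ex 485, em 535 nm) after saponin/Triton lysis and overnight dark incubation. Cultures: 0.3% parasitemia, 2.5% hematocrit, 72 h, 37 C; data scaled between DMSO and 0.29 uM artemisinin.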

[17] = qHTS profiling for inhibitors of Plasmodium falciparum (HB3) proliferation (AID 743324); conditions: Plasmodium falciparum HB3 blood-stage proliferation; at 28.7 µM (top of the series) unless noted;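 note: 100% = DMSO vehicle wells and 0% = artemisinin-treated control wells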
Summary of the method: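 P. falciparum HB3 grown in erythrocytes (0.3% parasitemia, 2.5% hematocrit final) with compound for 72 h at 37 C, 5% CO2. Parasite DNA detected by SYBR Green after saponin/triton lysis overnight; normalized to 0.29 uM artemisinin and DMSO.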

T1 sequence (P35557 whole entry, looked up): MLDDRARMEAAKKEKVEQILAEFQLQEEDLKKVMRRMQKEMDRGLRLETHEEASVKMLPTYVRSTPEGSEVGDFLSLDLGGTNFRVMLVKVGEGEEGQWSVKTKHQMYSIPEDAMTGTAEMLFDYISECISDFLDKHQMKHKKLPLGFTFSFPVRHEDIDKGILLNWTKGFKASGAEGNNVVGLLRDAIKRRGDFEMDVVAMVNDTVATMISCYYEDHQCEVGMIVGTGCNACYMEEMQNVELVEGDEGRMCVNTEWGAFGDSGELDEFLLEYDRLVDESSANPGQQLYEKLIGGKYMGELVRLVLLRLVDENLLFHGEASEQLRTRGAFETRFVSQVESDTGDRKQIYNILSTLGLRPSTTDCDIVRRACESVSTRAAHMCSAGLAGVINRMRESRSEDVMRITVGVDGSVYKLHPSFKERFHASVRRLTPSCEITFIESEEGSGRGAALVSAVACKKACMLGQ
T1 sequence (Q14397 whole entry, looked up): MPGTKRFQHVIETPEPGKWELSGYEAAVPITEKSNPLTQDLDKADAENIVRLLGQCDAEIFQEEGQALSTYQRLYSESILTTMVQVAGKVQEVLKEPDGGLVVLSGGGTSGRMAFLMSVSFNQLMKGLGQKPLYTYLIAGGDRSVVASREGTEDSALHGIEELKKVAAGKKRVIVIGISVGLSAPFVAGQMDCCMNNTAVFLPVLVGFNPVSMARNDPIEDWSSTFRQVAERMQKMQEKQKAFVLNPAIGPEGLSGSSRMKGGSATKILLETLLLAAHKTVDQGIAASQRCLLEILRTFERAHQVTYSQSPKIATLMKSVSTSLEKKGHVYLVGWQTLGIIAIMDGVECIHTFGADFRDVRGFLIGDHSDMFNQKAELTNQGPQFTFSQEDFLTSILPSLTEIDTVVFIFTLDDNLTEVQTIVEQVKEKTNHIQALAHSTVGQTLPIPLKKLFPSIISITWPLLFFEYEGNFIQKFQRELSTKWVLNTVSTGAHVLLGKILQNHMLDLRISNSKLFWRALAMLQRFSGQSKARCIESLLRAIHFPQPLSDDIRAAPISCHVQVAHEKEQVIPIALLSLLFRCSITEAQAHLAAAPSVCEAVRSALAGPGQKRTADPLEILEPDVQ

Compound | outcome [1] | outcome [2] | outcome [3] | outcome [4] | outcome [5] | max response [6] | parasite growth, % of DMSO control [7] [%] | parasite growth remaining, % of DMSO control (lower = more inhibition) [8] [%] | parasite growth, % of control (lower = inhibition) [9] [%] | growth, % of control [10] [%] | cell viability, % of control (lower = more cytotoxic) [11] [%] | Potency [12] | max response [13] | max response [14] | outcome [15] | activity, percent of control [16] [%] | remaining proliferation (% of control), lower = more inhibition [17] [%]
COc1ccc2cc([C@H](C)C(=O)O)ccc2c1 | inactive | inactive | inactive | inactive | inactive | 18.3% (inactive) and 6.4% (inactive) | 106 | 100 | 91 | 102 | 127 |  |  |  |  |  | 
Nc1ccn([C@@H]2O[C@H](CO)[C@@H](O)C2O)c(=O)n1 (some centres not stated) | inactive | inactive | inactive | inactive | inactive | 0.0114% (inactive) and -8.34% (inactive) | 89.3 | 137 | 71 | 107 | 225 |  |  |  |  |  | 
O=C(c1ccccc1)c1ccc2n1CCC2C(=O)O (configuration not stated) | inactive | inactive | inactive | inactive | inactive | 44.1% (inactive) and 46.1% (inactive) | 67.8 | 107 | 121 | 104 | 14.8 |  |  |  |  |  | 
CC(=O)Nc1ccc(O)cc1 |  |  |  |  |  |  |  |  |  |  | 105 | inactive | -1.61% (inactive) and -10.9% (inactive) | -9.69% (inactive) and -0.289% (inactive) |  |  | 
O=c1ccc2ccc(O)c(O)c2o1 | inactive | inactive | inactive | inactive | inactive |  | 169 | 34.2 | 19.7 | 162 | 42.5 |  |  |  |  |  | 
CN(C)CCCC1(c2ccc(F)cc2)OCc2cc(C#N)ccc21 (configuration not stated) | inactive | inactive | inactive | inactive | inactive | 7.27% (inactive) | 95.4 | 63.7 | 45.5 | 93 | 120 |  |  |  |  |  | 
CC1(C)C(=O)N(CCN2CCC(C(=O)c3ccc(F)cc3)CC2)c2ccccc21 | inactive | inactive | inactive | inactive | inactive | 6.71% (inactive) | 49 | 15.4 | 26.2 | 34.5 | 37.4 |  |  |  |  |  | 
O=C1c2ccccc2-c2n[nH]c3cccc1c23 | inactive |  | inactive | inactive | inactive | -3.57% (inactive) and 13.7% (inactive) | 62.9 | 93 | 87 | 85.2 | 84.7 |  |  |  |  |  | 
Cc1nc(Nc2ncc(C(=O)Nc3c(C)cccc3Cl)s2)cc(N2CCN(CCO)CC2)n1 |  |  |  |  |  |  | 13.5 | 65.3 | 17.6 | 3.03 | 74.9 |  |  |  | inactive | 71.4 | 34.2
